Laboratory results taken from PubChem BioAssay AID1159580 (chemical genetic matrix, 2015).
Hit rate of the full screen: of about 5,500 compounds, about 2,000 (36%) were called active. About 18% were inconclusive and are not listed. Cut-off read from the data, not from the text of the source: active = normalized growth mostly below about 0.91 (no sharp cut-off); inconclusive = no clear call, values can overlap the other calls; inactive = mostly above about 0.92. Some of the results follow.

Assay: chemical genetic growth profiling, strain panel (AID 1159580);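 note: tested at 20 µM; growth read once vehicle control cultures reached saturation at 30 °C; 1 = growth at the plate median or of vehicle wells; lower values mean less growth of the strain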
Conditions: S. cerevisiae deletion strains, growth OD
[1] = locus YAL021C, strain ccr4, stronger effect = lower value
[2] = locus YAL026C, strain drs2, stronger effect = lower value
[3] = locus YAL030W, strain snc1, stronger effect = lower value
[4] = locus YBL061C, strain skt5, stronger effect = lower value
[5] = locus YBR009C, strain hhf1, stronger effect = lower value
[6] = locus YBR023C, strain chs3, stronger effect = lower value
[7] = locus YBR171W, strain sec66, stronger effect = lower value
[8] = locus YBR231C, strain swc5, stronger effect = lower value
[9] = locus YBR279W, strain paf1, stronger effect = lower value
[10] = locus YCL011C, strain gbp2, stronger effect = lower value
[11] = locus YCL016C, strain dcc1, stronger effect = lower value
[12] = locus YCL069W, strain vba3, stronger effect = lower value
[13] = locus YCR088W, strain abp1, stronger effect = lower value
[14] = locus YDL005C, strain med2, stronger effect = lower value
[15] = locus YDL040C, strain nat1, stronger effect = lower value
[16] = locus YDR001C, strain nth1, stronger effect = lower value
[17] = locus YDR069C, strain doa4, stronger effect = lower value
[18] = locus YDR137W, strain rgp1, stronger effect = lower value
[19] = locus YDR159W, strain sac3, stronger effect = lower value
[20] = locus YDR297W, strain sur2, stronger effect = lower value
[21] = locus YDR334W, strain swr1, stronger effect = lower value
[22] = locus YDR335W, strain msn5, stronger effect = lower value
[23] = locus YDR392W, strain spt3, stronger effect = lower value
[24] = locus YEL003W, strain gim4, stronger effect = lower value
[25] = locus YEL037C, strain rad23, stronger effect = lower value
[26] = locus YEL061C, strain CIN8 (second series), stronger effect = lower value
[27] = locus YER015W, strain faa2, stronger effect = lower value
[28] = locus YER016W, strain bim1, stronger effect = lower value
[29] = locus YER111C, strain swi4, stronger effect = lower value
[30] = locus YER155C, strain BEM2 (second series), stronger effect = lower value
[31] = locus YFR010W, strain ubp6, stronger effect = lower value
[32] = locus YGL167C, strain pmr1, stronger effect = lower value
[33] = locus YGL173C, strain kem1, stronger effect = lower value
[34] = locus YGL227W, strain vid30, stronger effect = lower value
[35] = locus YGL240W, strain doc1, stronger effect = lower value
[36] = locus YGL253W, strain hxk2, stronger effect = lower value
[37] = locus YHR013C, strain ard1, stronger effect = lower value
[38] = locus YHR027C, strain rpn1, stronger effect = lower value
[39] = locus YHR030C, strain SLT2, stronger effect = lower value
[40] = locus YHR079C, strain IRE1, stronger effect = lower value
[41] = locus YHR142W, strain chs7, stronger effect = lower value
[42] = locus YJL092W, strain hpr5, stronger effect = lower value
[43] = locus YJL095W, strain BCK1 (second series), stronger effect = lower value
[44] = locus YJL095W, strain BCK1, stronger effect = lower value
[45] = locus YJL115W, strain asf1, stronger effect = lower value
[46] = locus YJL129C, strain trk1, stronger effect = lower value
[47] = locus YJL154C, strain vps35, stronger effect = lower value
[48] = locus YJL164C, strain tpk1, stronger effect = lower value
[49] = locus YJL166W, strain qcr8, stronger effect = lower value
[50] = locus YJL187C, strain SWE1, stronger effect = lower value
[51] = locus YJR066W, strain TOR1, stronger effect = lower value
[52] = locus YKL160W, strain elf1, stronger effect = lower value
[53] = locus YKR026C, strain gcn3, stronger effect = lower value
[54] = locus YKR091W, strain srl3, stronger effect = lower value
[55] = locus YLL001W, strain dnm1, stronger effect = lower value
[56] = locus YLL026W, stronger effect = lower value
[57] = locus YLL041C, strain sdh2, stronger effect = lower value
[58] = locus YLR027C, strain aat2, stronger effect = lower value
[59] = locus YLR113W, strain HOG1, stronger effect = lower value
[60] = locus YLR221C, strain rsa3, stronger effect = lower value
[61] = locus YLR258W, strain gsy2, stronger effect = lower value
[62] = locus YLR262C, strain YPT6 (second series), stronger effect = lower value
[63] = locus YLR320W, strain mms22, stronger effect = lower value
[64] = locus YLR342W, strain FKS1, stronger effect = lower value
[65] = locus YLR357W, strain rsc2, stronger effect = lower value
[66] = locus YLR370C, strain arc18, stronger effect = lower value
[67] = locus YLR384C, strain iki3, stronger effect = lower value
[68] = locus YML120C, strain ndi1, stronger effect = lower value
[69] = locus YMR058W, strain fet3, stronger effect = lower value
[70] = locus YMR125W, strain sto1, stronger effect = lower value
[71] = locus YMR129W, stronger effect = lower value
[72] = locus YMR205C, strain PFK2, stronger effect = lower value
[73] = locus YMR231W, strain pep5, stronger effect = lower value
[74] = locus YNL071W, strain lat1, stronger effect = lower value
[75] = locus YNL183C, strain NPR1, stronger effect = lower value
[76] = locus YNL209W, strain ssb2, stronger effect = lower value
[77] = locus YNL248C, strain rpa49, stronger effect = lower value
[78] = locus YNL322C, strain KRE1 (second series), stronger effect = lower value
[79] = locus YNR049C, strain mso1, stronger effect = lower value
[80] = locus YOR001W, strain rrp6, stronger effect = lower value
[81] = locus YOR070C, strain gyp1, stronger effect = lower value
[82] = locus YOR080W, strain dia2, stronger effect = lower value
[83] = locus YOR083W, strain WHI5, stronger effect = lower value
[84] = locus YOR106W, strain vam3, stronger effect = lower value
[85] = locus YOR231W, strain MKK1, stronger effect = lower value
[86] = locus YOR265W, strain rbl2, stronger effect = lower value
[87] = locus YOR270C, strain vph1, stronger effect = lower value
[88] = locus YOR290C, strain snf2, stronger effect = lower value
[89] = locus YPL051W, strain arl3, stronger effect = lower value
[90] = locus YPL078C, strain atp4, stronger effect = lower value
[91] = locus YPL106C, strain sse1, stronger effect = lower value
[92] = locus YPL240C, strain hsp82, stronger effect = lower value
[93] = locus YPL256C, strain CLN2, stronger effect = lower value

Measured: normalized growth

C=C1C(=O)[C@]23[C@H](O)[C@H]1CC[C@H]2[C@@]12CO[C@]3(O)[C@H](O)[C@@H]1C(C)(C)CC[C@@H]2O
inactive: [1] 1.02 | [2] 0.99 | [3] 1 | [4] 0.987 | [5] 0.948 | [6] 0.991 | [7] 0.999 | [8] 1.01 | [9] 1 | [10] 0.983 | [11] 0.972 | locus YCL061C, strain MRC1, stronger effect = lower value 1 | [12] 0.995 | [13] 1 | [14] 1.01 | [15] 0.993 | [16] 1 | [17] 1.04 | [18] 0.99 | [19] 1 | locus YDR195W, strain ref2 1.03 | [20] 1 | [21] 0.994 | [22] 1 | [23] 0.883 | [24] 0.992 | [25] 1 | [26] 1 | [27] 0.982 | [28] 1.01 | [29] 0.999 | [30] 0.984 | [31] 0.995 | [32] 0.995 | [33] 1 | [34] 1 | [35] 1.02 | [36] 1.02 | [37] 1.03 | [38] 0.986 | [39] 1.01 | [40] 0.992 | [41] 1.01 | [42] 1.02 | [43] 0.99 | [44] 0.974 | [45] 0.988 | [46] 1.03 | [47] 1.01 | [48] 0.972 | [49] 1.02 | [50] 1.02 | [51] 0.962 | [52] 1.04 | [53] 0.994 | [54] 0.995 | [55] 1 | [56] 0.992 | [57] 0.991 | [58] 1 | [59] 0.94 | [60] 0.975 | [61] 0.994 | [62] 1.01 | [63] 1.01 | [64] 1.01 | [65] 0.999 | [66] 0.973 | [67] 0.993 | [68] 0.982 | [69] 1 | [70] 1.02 | [71] 0.997 | [72] 1.02 | [73] 0.994 | [74] 1.01 | [75] 0.95 | [76] 0.993 | [77] 1.06 | [78] 0.994 | [79] 0.99 | [80] 0.964 | [81] 0.992 | [82] 0.998 | [83] 1.02 | [84] 1.02 | [85] 1.02 | [86] 0.984 | [87] 1.04 | [88] 0.996 | [89] 1.04 | [90] 1.04 | [91] 0.981 | [92] 0.975 | [93] 0.984

C=CCS(=O)C[C@H](N)C(=O)O (some centres undefined)
inactive: [1] 1 | [2] 1 | [3] 0.982 | [4] 1 | [5] 1 | [6] 1 | [7] 0.982 | [8] 0.981 | [9] 0.999 | [10] 0.992 | [11] 1.02 | [12] 0.984 | [13] 0.986 | [14] 1 | [15] 1.01 | [16] 1 | [17] 0.985 | [18] 0.97 | [19] 0.996 | locus YDR195W, strain ref2 0.986 | [20] 1 | [21] 1.01 | [22] 0.991 | [23] 0.979 | [24] 1 | [25] 1.01 | [26] 1.01 | [27] 1 | [28] 0.982 | [29] 1.01 | [30] 0.961 | [31] 0.998 | [32] 0.997 | [33] 0.999 | [34] 0.969 | [35] 0.994 | [36] 1 | [37] 0.981 | [38] 0.994 | [39] 1.02 | [40] 1.01 | [41] 1.02 | [42] 0.999 | [43] 0.998 | [44] 1.03 | [45] 0.992 | [46] 0.997 | [47] 0.995 | [48] 0.997 | [49] 0.991 | [50] 0.998 | [51] 0.952 | [52] 1 | [53] 0.984 | [54] 0.986 | [55] 1.01 | [56] 0.994 | [57] 0.995 | [58] 1 | [59] 1.02 | [60] 1 | [61] 0.987 | [62] 0.987 | [63] 1 | [64] 0.996 | [65] 0.961 | [66] 0.995 | [67] 0.994 | [68] 0.992 | [69] 0.998 | [70] 0.991 | [71] 0.976 | [72] 1.01 | [73] 0.998 | [74] 0.988 | [75] 0.971 | [76] 0.985 | [77] 1 | [78] 0.98 | [79] 0.997 | [80] 1.01 | [81] 1 | [82] 1.01 | [83] 0.962 | [84] 1 | [85] 1.01 | [86] 1.01 | [87] 1.02 | [88] 1 | [89] 0.983 | [90] 1.02 | [91] 0.929 | [92] 0.983 | [93] 1.02
